An excerpt weighted towards active compounds, which were near 3.5% of everything screened.
BoNT A protease: BoNT/A light chain protease inhibitors, primary screen, biochemical, flow cytometry, MLPCN library; Botulinum neurotoxin type A light chain protease (Clostridium botulinum A str. ATCC 3502); multiplex microsphere protease substrate cleavage; inhibition, % at 10 µM; 360,000 tested, 0.17% active; AID 588499, 2011
Anthrax LF inh2: Bacillus anthracis LF protease inhibitors, primary screen, biochemical, multiplex microsphere, MLPCN library | inhibition, % at 10 µM | AID 588501, 2011 | Lethal factor (Bacillus anthracis), P15917 | multiplex microsphere protease cleavage assay | 360,000 tested, 0.12% active
Target sequence (P15917 whole entry, looked up): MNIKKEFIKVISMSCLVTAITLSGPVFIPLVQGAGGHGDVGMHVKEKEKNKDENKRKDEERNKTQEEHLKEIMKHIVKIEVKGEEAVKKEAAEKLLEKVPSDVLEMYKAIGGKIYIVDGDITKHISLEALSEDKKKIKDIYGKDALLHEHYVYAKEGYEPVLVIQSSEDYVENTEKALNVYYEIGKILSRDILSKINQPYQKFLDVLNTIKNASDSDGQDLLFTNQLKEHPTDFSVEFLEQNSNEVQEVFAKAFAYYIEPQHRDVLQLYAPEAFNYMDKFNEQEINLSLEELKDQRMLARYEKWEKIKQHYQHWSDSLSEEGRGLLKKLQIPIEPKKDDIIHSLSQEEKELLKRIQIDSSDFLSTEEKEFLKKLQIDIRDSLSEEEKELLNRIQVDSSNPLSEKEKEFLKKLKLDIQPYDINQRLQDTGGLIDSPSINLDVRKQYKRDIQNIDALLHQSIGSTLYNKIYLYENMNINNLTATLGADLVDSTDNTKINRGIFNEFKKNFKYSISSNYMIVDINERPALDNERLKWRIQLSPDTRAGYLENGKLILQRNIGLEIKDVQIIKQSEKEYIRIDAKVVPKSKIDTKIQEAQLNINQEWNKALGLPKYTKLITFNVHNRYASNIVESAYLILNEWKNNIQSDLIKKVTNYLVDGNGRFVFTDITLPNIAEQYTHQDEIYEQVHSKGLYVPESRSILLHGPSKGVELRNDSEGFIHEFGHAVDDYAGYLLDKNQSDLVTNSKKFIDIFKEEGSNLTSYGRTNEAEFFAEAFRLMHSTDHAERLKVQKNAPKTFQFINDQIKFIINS
Autofluor counter: compound fluorescence in toxin protease inhibitor counterscreen; fluorescence intensity (no concentration beside the values); 360,000 tested, 3.1% active; compound autofluorescence counterscreen, microsphere flow cytometry; stronger effect = higher value; in the data active = fluorescence intensity above about 16000; inconclusive = no clear call, values can overlap the other calls
BoNT F protease: BoNT/F light chain protease inhibitors, primary screen, biochemical, flow cytometry, MLPCN library. Multiplex microsphere protease cleavage assay. inhibition, % at 10 µM. 360,000 tested, 0.22% active; in the data active = inhibition above about 35%, passing the limit was not always enough; inconclusive = no clear call, values can overlap the other calls
Numbers stand for hits; i = inactive; ? = inconclusive. Cut-off read from the data, not from the text of the source, unless noted: active = inhibition above about 30%; inconclusive = no clear call, values can overlap the other calls; inactive = below that.

SMILES	BoNT A protease	Anthrax LF inh2	Autofluor counter	BoNT F protease
Cc1ccc(C)c(Cn2cnc3c(nnn3-c3ccc(F)cc3)c2=O)c1	i	i	16844	i
CC(=O)N1C[C@H]2CON(C)[C@H]2C[C@H]1c1ccc(-c2cccnc2)cc1	i	i	i	i
Cc1c([N+](=O)[O-])c(C(=O)N2CCCC2)nn1C	i	i	22515	i
Cc1c(NC(=O)c2ccccc2)c(=O)n(-c2ccccc2)n1C	i	i	i	i
Cc1cc(C)n(C(=O)c2ccc(Cn3nc(C)c(Br)c3C)o2)n1	i	i	23364	i
Cc1cc(C)c(NC(=O)CSc2nnc(Cc3cccn3C)n2-c2ccc(F)cc2)c(C)c1	i	i	25100	i
O=C(NC(Cc1ccccc1)C(=O)NCc1ccccn1)c1ccco1 (centres undefined)	i	i	17464	i
CN(CCc1ccccc1)C(=O)c1[nH]c(C(F)(F)F)nc1-c1ccccc1	i	i	i	i
COc1ccccc1N1CCN(C(=O)C(NS(=O)(=O)c2cccs2)c2ccccc2)CC1 (centres undefined)	i	i	16978	i
COc1cc2c(C(=O)N3CCN(C)CC3)c(C)oc2cc1Br	i	i	19992	i
CCOC(=O)c1sc(NC(=O)c2ccc(=O)[nH]c2)nc1C	i	i	i	36.9
O=C(Nc1cccc(F)c1)c1cccc(S(=O)(=O)N2CCOCC2)c1	i	i	24090	i
CC[C@]12C(=O)N(C)C[C@H]([C@@H]3C(=O)N(C)C(=O)[C@@H]31)N2C(=O)c1ccccc1	i	i	i	i
CC(C)C(=O)Nc1ccc(C(=O)NNC(=O)CCCOc2ccc(Cl)cc2Cl)cc1	?	i	24267	i
CCCCCCCCCS(=O)(=O)N/N=C/c1cccc([N+](=O)[O-])c1	i	i	19668	i
Cc1cc(N2CCN(C(c3ccccc3)c3ccccc3)CC2)n2ncnc2n1	i	i	i	i
Cc1nc2ncnn2c(N2CCN(c3cccc(C(F)(F)F)c3)CC2)c1C	i	i	22031	i
COC(=O)[C@]12CCCCC=C1N(Cc1ccccc1)C(=O)[C@H](CC(=O)NCC13CC4CC(CC(C4)C1)C3)C2	i	i	i	i
O=C(Nc1cccc(-c2nc3ncccc3o2)c1)c1sc2cc(Cl)ccc2c1Cl	?	i	22567	i
CCc1ccc(CN2CCN(c3ncccn3)CC2)cc1	i	i	i	44.4
C#CCNc1cc(C)nc2ncnn12	?	i	24731	i
COc1cccc(C2CC(c3ccccc3Cl)Nc3ncnn32)c1 (centres undefined)	i	i	18432	i
COc1ccc(NC(=O)CSc2nc3sc(C)c(C)c3c(=O)n2Cc2ccco2)cc1	?	i	21853	i
O=C(Nc1ccccc1C(=O)O)c1ccc(NC(=O)c2ccc(Br)o2)cc1	i	i	23730	i
COc1ccc(C2(CNC(=O)c3ccccc3)CCOCC2)cc1	i	i	i	i
SMILES	BoNT A protease	Anthrax LF inh2	Autofluor counter	BoNT F protease
CC1CCCCC1NC(=O)c1ccc(N2CCCC2=O)cc1 (centres undefined)	?	i	22649	i
CC1(C)NC(=O)N(CCCCOc2ccc(Cl)cc2)C1=O	i	i	23237	i
CC1(C(=O)NS(=O)(=O)C2CC2)CCCN(C(=O)Cc2ccc3ccccc3c2)C1 (centres undefined)	i	i	i	i
Cc1ccc(COc2ccsc2-c2n[nH]c(=S)n2C)cc1	i	i	22046	i
CC(C)C(=O)Nc1cccc(C(=O)NCc2ccc(S(N)(=O)=O)cc2)c1	i	i	18546	i
CCOC(=O)[C@]12CCCC=C1N(Cc1cccc3ccccc13)C(=O)[C@H](CC(=O)NCCc1ccccc1OC)C2	i	i	i	i
O=c1[nH]c2ccsc2c(=O)n1-c1ccc(F)cc1	i	i	i	i
O=C(Nc1cccnc1)C1(c2ccc(Cl)cc2)CCCC1	?	i	16176	i
CCn1nnnc1-c1ccc(OC)c(S(=O)(=O)Nc2ccccc2OC)c1	i	i	i	i
O=C(Cc1c(F)cccc1Cl)NC1CCN(Cc2ccccc2)CC1	i	i	i	i
Cc1cccc(NC(=O)CSc2nnc(-c3cnccn3)n2Cc2ccco2)c1	?	i	23296	i
CC(C)=CCOc1ccc2c(C)c(CCC(=O)N3C[C@H]4C[C@@H](C3)c3cccc(=O)n3C4)c(=O)oc2c1C	i	i	i	i
CN(C)C=Nc1c(Br)cc(Br)c2nonc12	70.7	i	i	?
Cc1ccc(S(=O)(=O)NCC(=O)N(CC(=O)NCC2CCCO2)Cc2ccccc2Cl)cc1 (centres undefined)	i	i	i	i
O=S(=O)(NCC1CCCO1)c1ccc(Oc2ccccc2)cc1 (centres undefined)	i	i	21154	i
COc1cccc(CSC(C(=O)O)c2ccccc2)c1 (centres undefined)	i	i	i	i
Cc1ocnc1C(=O)Nc1ccc(Cl)cc1	i	i	20071	i
COCCSc1ccccc1C(=O)Nc1nnc(COC)s1	i	i	23162	i
Cc1ccccc1N(CC(=O)NCC1CCCO1)C(=O)C1(C)CC(=O)N=C2C=CC=CN21 (centres undefined)	i	i	23341	i
CC(C)(C)NC(=S)Nc1ccc(Nc2ccccc2)cc1	i	i	i	i
CCCCNC(=O)C1(C)CCCCN1Cc1ccc(OCc2ccccc2)cc1 (centres undefined)	i	i	i	i
COc1ccc(CN2CCN(c3ccccc3)CC2)c(C)c1C	?	i	23743	i
Cn1c(SCc2nc3ccccc3c(=O)[nH]2)nc2ccccc21	i	i	i	i
CC(C)(C)c1ccc(-c2nc3c(C#N)c(-c4ccc5c(c4)OCO5)ccn3n2)cc1	i	i	20531	i
Cc1ccc2nc(NCCO)nc(-c3ccccc3)c2c1	i	i	23056	i
SMILES	BoNT A protease	Anthrax LF inh2	Autofluor counter	BoNT F protease
COc1cccc(NC(=O)CSc2nnc(Cc3cccn3C)n2-c2ccc(F)cc2)c1	i	i	i	i
CCCS(=O)(=O)NC(=O)C1(C)CCCN(C(=O)c2cccc(C)c2C)C1 (centres undefined)	i	i	i	i
O=C(COc1ccc(Br)cc1)N/N=C1/SCC(=O)N1Cc1ccccc1	i	i	i	i
CCc1nnc(NC(=O)CSc2nc3ccccc3o2)s1	i	i	22539	i
Cc1ccc2nc3n(c(=O)c2c1)-c1ncccc1C(=O)NC3Cc1ccc(O)cc1 (centres undefined)	i	i	i	i
C[C@@H]1CN([C@H](C)CO)C(=O)c2cc(-c3ccccc3)cnc2O[C@@H]1CN(C)C(=O)C1CCOCC1	i	i	i	i
COc1ccc(C2C(=O)N(C3CCCCC3)CC(=O)N2C2CCCC2)cc1 (centres undefined)	i	i	i	i
O=C(O)/C(=C\c1ccco1)NC(=O)c1cccc2ccccc12	i	i	20299	i
CN(CC(=O)Nc1ccc(C#N)cc1)Cc1ccc(Cl)cc1Cl	i	i	22298	i
O=C(NCc1cccs1)c1cc(-c2ccccc2)on1	i	i	i	i
c1ccc(COc2cccc(CN3CCN(c4ccccn4)CC3)c2)cc1	i	i	20483	i
Cc1ccc(/C=C2\CCOC2=O)cc1	i	i	i	35.3
ON=C1C2CC=C(c3ccccc3)C1CCC2 (centres undefined)	i	i	i	i
O=c1oc2ccccc2cc1-c1csc(Cc2nc(-c3ccc(Cl)cc3)cs2)n1	i	i	i	i

Screening results as filed in PubChem.
